ChEMBL document CHEMBL4513146, “CO-ADD screening of Karazin Kharkiv National University (Ukraine) compounds”
Results with a measured potency or affinity are listed apart.

Tests used:
Staphylococcus aureus = conditions: Concentration 32 ug.mL-1;; ASSAY_TEST Inhibition of Bacterial Growth; detection method Absorption (OD600); MEDIA CAMHB; plate type 384well; NBS; CORNING #3640; time 18 hr
Escherichia coli = conditions: Concentration 32 ug.mL-1;; ASSAY_TEST Inhibition of Bacterial Growth; detection method Absorption (OD600); MEDIA CAMHB; plate type 384well; NBS; CORNING #3640; time 18 hr

Row | SMILES | Inhibition (Staphylococcus aureus) | Inhibition (Escherichia coli)
1 | CCc1ccc(N(Cc2cccc(F)c2)S(=O)(=O)c2cccn3c(CC)nnc23)cc1 | 13.65% | -0.18%
2 | Cc1ccc(-c2cc3c4nnc(CCC(=O)NCc5ccc(C(F)(F)F)cc5)n4ccn3n2)cc1C | 3.78% | -2.88%
3 | CCOc1ccc(NC(=O)Cn2nc3c(Sc4ccccc4)nccn3c2=O)cc1 | 1.52% | -2.95%
4 | O=C(CSc1nnc2c3cc(-c4ccc(F)cc4)nn3ccn12)NCCc1ccccc1 | 4.82% | -7.39%
